Measurements as given in PMC5540273 (PLoS ONE, 2017).

Columns and labels:
Details in all cases: concentration: 1 μM, replicates: in singlicate; n = 1
[1] = test system: TLK2
[2] = test system: TNIK
[3] = test system: TNK1
[4] = test system: TNK2
[5] = test system: TNNI3K
[6] = test system: T1, TRKA
T1 construct: gene NTRK1

[7] = test system: TRKB
[8] = test system: T2, TRKC
T2 construct: gene NTRK3

[9] = test system: TRPM6
[10] = test system: TSSK1B
[11] = test system: TSSK3
[12] = test system: TTK
[13] = test system: TXK
[14] = test system: TYK2(JH1domain-catalytic)
[15] = test system: TYK2(JH2domain-pseudokinase)
[16] = test system: TYRO3
[17] = test system: ULK1
[18] = test system: ULK2
[19] = test system: ULK3
[20] = test system: T3, VEGFR2
T3 construct: gene KDR
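Also: KINOMEscan kinase panel screen.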

Row | SMILES | %Inh [1] | %Inh [2] | %Inh [3] | %Inh [4] | %Inh [5] | %Inh [6] | %Inh [7] | %Inh [8] | %Inh [9] | %Inh [10] | %Inh [11] | %Inh [12] | %Inh [13] | %Inh [14] | %Inh [15] | %Inh [16] | %Inh [17] | %Inh [18] | %Inh [19] | %Inh [20]
1 | O=C(NCCNc1ccnc(Nc2ccc(F)cc2)n1)Nc1ccccc1F [GSK1379880] | 0% | 0% | 0% | 8% | 5% | 0% | 18% | 13% | 24% | 0% | 12% | 0% | 1% | 24% | 17% | 0% | 19% | 0% | 28% | 0%
2 | N#Cc1c(N2CCOCC2)sc(-c2ccn[nH]2)c1-c1ccc(Cl)cc1 | 0% | 0% | 0% | 0% | 0% | 12% | 6% | 8% | 0% | 0% | 0% | 19% | 0% | 14% | 20% | 0% | 8% | 15% | 20% | 11%
3 | NS(=O)(=O)CCc1cccc(Nc2nccc(-c3c(-c4cccc(NC(=O)c5c(F)cccc5F)c4)nn4ccccc34)n2)c1 [GSK336735] | 2% | 85% | 100% | 89% | 48% | 0% | 19% | 11% | 56% | 28% | 23% | 26% | 90.1% | 98.7% | 18% | 100% | 0% | 0% | 3% | 90%
4 | CCn1cnc2c(N)ncnc21 [GW345098] | 0% | 17% | 7% | 10% | 4% | 24% | 0% | 7% | 81% | 20% | 6% | 0% | 8% | 23% | 0% | 32% | 0% | 21% | 0% | 0%
5 | CN1c2ccc(CNc3ccc(F)cc3)cc2-c2c(cnn2C)S1(=O)=O | 0% | 9% | 12% | 0% | 0% | 0% | 0% | 0% | 0% | 0% | 0% | 0% | 0% | 0% | 0% | 0% | 0% | 0% | 0% | 0%
6 | Cl.Nc1ncnc2occ(-c3ccc(NC(=O)Nc4cc(C(F)(F)F)ccc4F)cc3)c12 [SB-707548] | 4% | 67% | 46% | 20% | 90.8% | 100% | 94.1% | 100% | 0% | 0% | 11% | 35% | 0% | 0% | 12% | 0% | 0% | 0% | 19% | 99.8%
7 | O=c1cc(N2CCOCC2)nc2n(Cc3cccc4ccccc34)ccn12 [GSK2333389] | 0% | 0% | 0% | 6% | 0% | 0% | 0% | 19% | 2% | 13% | 0% | 10% | 0% | 24% | 10% | 0% | 14% | 7% | 7% | 0%
